Compound activity: PubChem BioAssay, National Center for Advancing Translational Sciences (NCATS)
Tau fibril FP – inhibitors of human tau fibril formation. K18 P301L tau heparin fibrillization, Alexa594 FP, 6 h. Potency, µM (top dose mostly 57.7 µM), without a hit: at the top dose activity, negative = inhibition, actives largely listed as inhibitors. 0.39% of 280,000 active. AID 1468; also: potency is read from the fitted curve at half-maximal effect; nearly all actives have a fitted effect of over 55% in size
Target sequence (P10636 561-689 P618L limits assumed): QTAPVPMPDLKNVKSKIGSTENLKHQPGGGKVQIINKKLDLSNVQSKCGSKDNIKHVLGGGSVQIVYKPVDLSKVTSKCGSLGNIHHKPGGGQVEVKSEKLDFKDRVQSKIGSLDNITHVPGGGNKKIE
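FP of Alexa 594-tau after heparin (20 uM) induction. Substrate: human K18 P301L, 15 uM unlabeled, 0.24 uM labeled. Buffer 100 mM sodium acetate pH 7. 6 hr, 37 C.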
Tau fibril ThT – inhibitors of human tau fibril formation, thioflavin T binding. P10636. recombinant tau K18 P301L, heparin-induced fibrillization, ThT fluorescence. Potency, µM (highest dose often 57.4 µM), inactives show top-dose activity, negative = inhibition, actives largely listed as inhibitors. 2.1% of 270,000 active; also: potency is read from the fitted curve at half-maximal effect; nearly all actives have a fitted effect of over 55% in size
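K18 P301L tau (15 uM + 0.24 uM Alexa 594-tagged), heparin 20 uM, NaOAc pH 7, 6 h 37 C; ThT 30 uM, 1 h RT, ex 450/em 510 nm.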
FBPA coupling cs – inhibits coupling enzyme system, counter-screen for aldolase hits; coupling enzyme system counterscreen, AmpLite Red fluorescence; activity change, negative = inhibition, % at 58.2 µM, hits read low; 0.67% of 290,000 active; AID 2472; in the data active = activity change below about -30%
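Fluorescence at 525 nm excitation and 598 nm emission measured inhibition of the coupled detection system without aldolase. Compounds (at 57.5 uM final) were preincubated 10 min at room temperature with coupling enzyme reagent before a 20 min substrate/AmpLite Red step.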
Tau fluor cs – counter-screen for tau fibril formation inhibitors | 0.93% of 280,000 active | tau K18 P301L (four-repeat tau fragment) Alexa594 fluorescence, heparin fibrillization | Potency, µM (series often up to 57.7 µM), for inactives: top-dose activity change, negative = decrease; also: potency is read from the fitted curve at half-maximal effect; nearly all actives have a fitted effect of over 55% in size
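Human K18 P301L tau (15 uM unlabeled plus 0.24 uM Alexa 594-labeled, final) in 100 mM sodium acetate pH 7 was mixed with compound and 20 uM heparin and incubated 6 hr at 37 C.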
Sfp PPTase inh – blocks B. subtilis Sfp PPTase activity. Biochemical Sfp PPTase activity, qHTS. Potency, µM, without a hit: largest response in the series, negative = inhibition, usual class: inhibitors. 3.5% of 310,000 active. Q9F4F7. AID 1490;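 also: the enzyme is Sfp with the accession as filed and its product quenches rhodamine fluorescence; potency is read from the fitted curve at half-maximal effect; 0% = enzyme reaction without inhibitor and -100% = no enzyme wells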
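Fluorescence-quenching assay with 15 nM Sfp, 5 uM rhodamine-CoA and 12.5 uM BHQ-2-labelled ybbR peptide in pH 7.6 Hepes/MgCl2 buffer. Enzyme was pre-incubated with compound for 15 min at room temperature. Rate was taken from the 30-min fluorescence change (525/598 nm).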
* = called active by the depositor; ? = inconclusive; · = no result shown; [ ] = dose if it differs, or a comment. In the library only some 5.2% were active in any assay of this set; here they are far more common. Unless noted, calls follow the shape of the dose curve; as a rule, active = well fitted curve in the direction sought with a large enough effect; inconclusive = small, poorly fitted or top-dose-only effect, or another doubt; inactive = no such curve, though single readings can be large; an effect the other way counts as inactive or inconclusive. Unless noted, % is scaled to controls: 0 for no effect and ±100 for the full control effect.

SMILES	Tau fibril FP	Tau fibril ThT	FBPA coupling cs	Tau fluor cs	Sfp PPTase inh
CCOc1cc(CNCCO)cc(Br)c1OCc1ccccc1Cl	-5.7%	-7.4%	1.1	-24.9%	-8.6%
Cc1c(C(=O)OC2CCCC2)[nH]c2c1C(=O)CC(c1ccco1)C2 (stereo not drawn)	-6.2%	?	-0.4	-9.1%	-13.7%
COC(=O)C1=C(C)NC(C)=C(C(=O)OC(C)(C)CN(C)CCC(c2ccccc2)c2ccccc2)C1c1cccc([N+](=O)[O-])c1 (stereo not drawn)	·	·	·	·	46.7%
O=C(O)c1ccc(Cl)c2c1C1C=CCC1C(c1ccccn1)N2 (stereo not drawn)	?	14.1µM*	-19.5	14.1µM*[quencher]	3.55µM*
CNc1cc([N+](=O)[O-])ccc1N/C=C/C(=O)c1cccs1	9.8%	15.8µM*	-0.5	?	8.5%
CCOc1ccc(CCNC(=O)c2cc3c(s2)-c2c(C)cccc2OC3)cc1	1.4%	?	·	-1.6%	·
Cc1ccc(C)c(N=Nc2nc3ccccc3n2C)c1	-1.2%	5.62µM*	-6.7	?	-13.6%
COc1ccc(CCNC(=O)c2ccc(Cn3c(=O)c4ccccc4n(Cc4cccc(F)c4)c3=O)cc2)cc1OC	0.2%	2.8%	·	-19.7%	·
COC(=O)Cc1n[nH]c(=S)[nH]c1=O	-8.0%	?	-0.5	1.3%	17.8µM*
C=CC1=C2C=C(C3CC3)N(Cc3ccccc3)C=C2C(=O)C(C)(OC(=O)c2ccco2)C1=O (stereo not drawn)	5.9%[11.6 µM]	-13.4%[11.5 µM]	-35.9*	-3.0%[11.6 µM]	14.6%
CCn1c(=S)[nH]c2cc(C(=O)OC)ccc2c1=O	2.5%	-6.7%	2.4	-6.7%	16.2%
CCOC(=O)C(=O)NCc1ccc(/C=C2/N=C(C)C(C(=O)OCC)=C2O)o1	-7.9%	?	-7.8	-18.6%	22.4µM*
Cc1ccc(Oc2ccc(NC(=O)CSc3n[nH]c(N)n3)cc2)cc1	2.3%	-6.6%	0.8	-26.8%	-22.0%
O=C(NC(=S)Nc1ccc(N2CCOCC2)cc1)c1cncc(Br)c1	2.4%	?	-0.4	-12.4%	56.2µM*
CC(C)c1cccc(C(C)C)c1NC(=O)CNCc1ccccc1F	-3.9%	-5.5%	-2.0	0.5%	44.7µM*
C/C(=N\NC(=O)c1ccc(-c2ccccc2)cc1)C1C(=O)c2ccccc2C1=O	4.8%[2.34 µM]	-11.1%	0.8	-10.8%	4.1%
C/C=C/c1ccc(O)c(OC)c1	·	·	·	·	-11.0%
C/C(=N\Nc1nc(-c2ccccc2O)nc2ccccc12)c1ccccc1	-2.7%	-8.2%	1.1	?	3.2%
c1coc(CSc2ncnc3c2oc2ccccc23)c1	-1.4%	-13.9%	0.7	-12.4%	56.2µM*
CC(=O)N1CCN(c2ccc(NC(=O)c3ccc([N+](=O)[O-])cc3)cc2)CC1	·	·	0.3	·	-11.1%
COc1cc(NCCCCCCCN)c2ncccc2c1	5.0%	7.5%	-36.7*	-3.0%	?
COC(=O)Cc1ccc(NC(=S)NCCSc2ccc(Cl)cc2)cc1	?	-14.0%	-0.6	7.94µM*[quencher]	23.2%
COc1cc(/C=N/NC(=O)[C@H](Cc2c[nH]c3ccccc23)NC(=O)OCC(C)C)cc([N+](=O)[O-])c1O	?	14.1µM*	-0.2	?	5.9%
Cc1cc2nc(CCl)cc(=O)n2[nH]1	-2.5%	-0.7%	1.0	-5.3%	-7.6%
O=c1[nH]n2c(=O)c3c([nH]c2c1N=Nc1cccc(Cl)c1)CCC3	2.3%	-0.8%	0.6	1.4%	?
SMILES	Tau fibril FP	Tau fibril ThT	FBPA coupling cs	Tau fluor cs	Sfp PPTase inh
CC(C)COc1ccc(-c2nn(-c3ccccc3)cc2C(=O)Nc2nccs2)cc1	14.1µM*	14.8%	-6.6	?	14.9%
O=C(O)CCc1ccc(-c2cccs2)n1CCC(=O)O	-10.6%	?	-0.7	-13.0%	7.94µM*
COc1cc(C(=S)N2CCOCC2)cc(OC)c1OC(=O)c1ccccc1[N+](=O)[O-]	·	·	0.3	·	7.5%
S=C(Nc1ccc(Cl)cc1)c1nc2ccccc2s1	-6.7%	?	-0.1	-20.4%	26.5%
O=C(OCC(=O)c1ccccc1Br)c1ccccn1	-2.4%	-14.3%	-0.6	-0.5%	56.2µM*
Cc1ccc(NC(=S)Nn2cnnc2)c(C)c1	·	·	3.9	·	39.8µM*
CCC(C)(C)c1ccc(OCCCC[n+]2ccccc2)c(C(C)(C)CC)c1	-6.3%	?	0.8	-5.7%	50.1µM*
